Test systems include ZAK; ZAP70; p38-delta.
Common to all, as to details: concentration: 1 μM, replicates: in singlicate; n = 1
Another test deals with T1, YANK2.
T1 construct: gene STK32B

The next test deals with T2, YANK3.
T2 construct: gene STK32C

The next test deals with T3, YES.
T3 construct: gene YES1

Another test has as its system T4, YSK1.
T4 construct: gene STK25

Another test deals with T5, YSK4.
T5 construct: gene MAP3K19

A further test deals with T6, p38-alpha.
T6 construct: gene MAPK14

In another test the test system is T7, p38-beta.
T7 construct: gene MAPK11
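Also: KINOMEscan kinase panel screen.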

Regarding `O=C1NC(=O)C(c2ccc(Cl)cc2)=C1Nc1ccc(O)cc1` [SB-340867], the “%Inh” value with YANK2 is given as 0%; in the test with YANK3, 0%; with YES, 0%; with YSK1, 8%; in the test with YSK4, 10%; in the test with ZAK it was 22%. For the same molecule, the “%Inh” value with ZAP70, in the test with p38-alpha, in the test with p38-beta and in the test on p38-delta was 0% each time.
Consider `O=C1NC(=O)C(c2ccc(Cl)cc2)=C1Nc1cccc(Cl)c1` [SB-317651], for which the “%Inh” value came to 0% in the test on YANK2; 0% in the test with YANK3; 0% in the test on YES; 0% in the test with YSK1; 0% in the test with YSK4; 16% with ZAK. Besides, the “%Inh” value in the test with ZAP70 amounted to 5%; in the test with p38-alpha, 13%; in the test on p38-beta, 0%; in the test on p38-delta, 5%.
In the case of `CNc1nc(-c2ccc3c(N)n[nH]c3c2)cc(N2C[C@@H](C(=O)NC3CCCCC3)OC[C@H]2C)n1` [GSK2375584], the “%Inh” value in the test on YANK2 is 2%; with YANK3, 22%; in the test on YES it was 14%; with YSK1 it was 5%; in the test on YSK4, 15%; with ZAK, 0%. For the same molecule, the “%Inh” value in the test on ZAP70 amounted to 0%; with p38-alpha, 23%; in the test on p38-beta, 0%; in the test with p38-delta it was 42%.
Turning to `COc1ccc(-c2coc3ccc(-c4nnc(C)o4)cc23)cc1`, the “%Inh” value is 9% in the test on YANK2; 9% with YANK3; 0% in the test with YES; 1% in the test on YSK1; 0% in the test with YSK4; 0% in the test with ZAK. For the same molecule, the “%Inh” value in the test on ZAP70 stood at 18%; in the test with p38-alpha it was 0%; in the test with p38-beta it was 14%; with p38-delta it was 0%.
`Cc1c(Cn2c3ccccc3n3c(=O)cc(N4CCOCC4)nc23)cccc1C(F)(F)F` [GSK2306394]: the “%Inh” value in the test with YANK2 is given as 0%; with YANK3 it was 13%; in the test on YES, 6%; in the test on YSK1 it was 0%; in the test on YSK4 it was 7%; with ZAK, 1%. The “%Inh” value in the test on ZAP70 is 0%; with p38-alpha it was 22%; in the test with p38-beta, 0%; with p38-delta it was 17%.
As to `COC(=O)C(NC(=O)NC1CCN(c2ccnc(Nc3ccc(F)cc3)n2)C1)c1ccccc1` (stereo not drawn) [GSK1379712], the “%Inh” value came to 0% with YANK2; 0% with YANK3; 0% in the test on YES; 14% in the test with YSK1; 32% in the test with YSK4; 0% with ZAK. Further, the “%Inh” value worked out at 4% in the test on ZAP70, 12% in the test with p38-alpha, 0% with p38-beta and 37% with p38-delta.
As for `FC(F)(F)c1ccccc1-c1cc(-c2c[nH]nc2-c2ccccn2)ccn1` [GW679396], the “%Inh” value came out at 18% in the test on YANK2; 13% in the test on YANK3; 0% in the test with YES; 0% in the test on YSK1; 0% in the test on YSK4; 0% with ZAK. In addition, the “%Inh” value with ZAP70 worked out at 0%; in the test on p38-alpha, 95.4%; with p38-beta it was 18%; with p38-delta it was 17%.
Regarding `O=C(Nc1n[nH]c2nc(-c3ccco3)c(Br)cc12)C1CCN(Cc2ccccc2)C1.O=C(O)[C@H](O)[C@@H](O)C(=O)O` (stereo not drawn) [SB-742034], the “%Inh” value in the test on YANK2 worked out at 9%; in the test with YANK3, 0%; in the test with YES, 12%; in the test on YSK1 it was 0%; in the test with YSK4, 56%; with ZAK it was 0%. Moreover, the “%Inh” value with ZAP70 is 35%; in the test with p38-alpha, 13%; in the test with p38-beta it was 15%; in the test with p38-delta it was 7%.
On to `O=c1cc(N2CCOCC2)nc2n(Cc3cccc(Cl)c3Cl)c3ccccc3n12` [GSK2299009], for which the “%Inh” value in the test with YANK2 came to 0%; in the test on YANK3 it was 29%; in the test with YES it was 17%; in the test on YSK1, 21%; in the test on YSK4, 3%; with ZAK it was 5%. Further, the “%Inh” value with ZAP70 is reported as 0%; in the test with p38-alpha, 12%; with p38-beta, 1%; with p38-delta, 16%.
Turning to `COc1cccc(CNC(=O)NC2CCN(c3ccnc(Nc4ccc(F)cc4)n3)C2)c1` (stereo not drawn) [GSK1379723], the “%Inh” value in the test with YANK2 turned out to be 0%; in the test on YANK3 it was 14%; in the test on YES, 8%; in the test on YSK1, 0%; with YSK4 it was 28%; in the test with ZAK it was 100%. Besides, the “%Inh” value was found to be 0% in the test with ZAP70, 0% in the test with p38-alpha, 0% in the test on p38-beta and 43% with p38-delta.
Turning to `O=C(Nc1n[nH]c2nc(-c3cccs3)c(Br)cc12)C1CC1` [SB-735297], the “%Inh” value in the test with YANK2 is listed as 11%; in the test with YANK3, 0%; with YES, 8%; with YSK1 it was 0%; in the test on YSK4 it was 95.3%; in the test on ZAK it was 30%. Also, the “%Inh” value in the test with ZAP70 was determined as 0%; with p38-alpha it was 4%; in the test with p38-beta, 2%; with p38-delta, 0%.
On to `Nc1nccc(-c2c(-c3ccc(F)cc3)ncn2C2CCN(Cc3ccccc3)CC2)n1` [SB-219980], for which the “%Inh” value was found to be 64% in the test on YANK2; 30% in the test on YANK3; 0% with YES; 0% with YSK1; 34% in the test on YSK4; 0% in the test on ZAK. The “%Inh” value with ZAP70 came to 21%; in the test on p38-alpha it was 99.7%; in the test with p38-beta, 18%; with p38-delta, 0%.
In the case of `O=c1cc(N2CCOCC2)nc2n(Cc3ccccc3F)ccn12` [GSK2297428], the “%Inh” value in the test with YANK2 came to 0%; with YANK3 it was 0%; in the test on YES, 0%; in the test on YSK1, 0%; in the test with YSK4, 33%; in the test on ZAK, 0%. In addition, the “%Inh” value in the test on ZAP70 worked out at 0%; with p38-alpha, 5%; in the test with p38-beta it was 0%; with p38-delta, 26%.
As for `Cc1ccc(NC(=O)Nc2ccccc2F)cc1-c1ccc(C(=O)Nc2ccncc2)cc1` [GSK1398477], the “%Inh” value is given as 12% in the test on YANK2; 16% with YANK3; 26% in the test on YES; 3% in the test on YSK1; 86% in the test on YSK4; 60% in the test with ZAK. The “%Inh” value is 0% in the test on ZAP70, 36% with p38-alpha, 12% with p38-beta and 36% in the test with p38-delta.
As for `CNc1cc(-c2ccc3c(N)n[nH]c3c2)nc(N)n1` [GSK2224810], the “%Inh” value in the test on YANK2 is on record as 8%; in the test with YANK3 it was 0%; in the test with YES, 0%; with YSK1, 6%; in the test with YSK4 it was 58%; in the test on ZAK, 0%. Also, the “%Inh” value in the test with ZAP70 is reported as 0%; in the test on p38-alpha it was 23%; in the test with p38-beta, 0%; in the test on p38-delta, 38%.
Turning to `Cn1cncc1-c1cc2c(Nc3ccc(OCc4ccccc4)cc3)ncnc2cn1` [GW281179], the “%Inh” value in the test with YANK2 amounted to 0%; with YANK3, 15%; in the test with YES it was 19%; with YSK1, 4%; in the test on YSK4, 27%; with ZAK, 43%. Further, the “%Inh” value in the test on ZAP70 is on record as 20%; in the test on p38-alpha, 0%; in the test on p38-beta, 0%; in the test with p38-delta, 52%.
Consider `CSc1ccc(-c2nc3n(c2-c2ccncc2)CCC3)cc1` [SKF-105561], for which the “%Inh” value is on record as 6% in the test with YANK2; 0% in the test with YANK3; 7% in the test on YES; 0% with YSK1; 7% with YSK4; 3% with ZAK. The “%Inh” value with ZAP70 amounted to 0%; in the test on p38-alpha, 51%; in the test on p38-beta it was 7%; in the test with p38-delta, 0%.
In the case of `O=C(Nc1n[nH]c2cc(-c3ccsc3)ccc12)C1CC1` [SB-732932], the “%Inh” value in the test with YANK2 stood at 0%; in the test with YANK3, 20%; in the test with YES, 12%; in the test with YSK1 it was 5%; in the test on YSK4 it was 94.7%; in the test with ZAK it was 5%. Besides, the “%Inh” value in the test with ZAP70 amounted to 0%; in the test with p38-alpha, 16%; in the test on p38-beta, 8%; in the test on p38-delta, 0%.
With `Cc1cnc(N)c(/C=C/c2cncc(C(=O)NCCc3ccc(Cl)cc3Cl)c2)c1.Cl` [GSK190937], the “%Inh” value turned out to be 0% in the test with YANK2; 26% in the test on YANK3; 20% with YES; 4% with YSK1; 27% in the test with YSK4; 16% in the test with ZAK. Further, the “%Inh” value came to 0% in the test on ZAP70, 29% with p38-alpha, 0% with p38-beta and 25% with p38-delta.
In the case of `Cc1ccc(NC(=O)Nc2ccc(Cl)c(C(F)(F)F)c2)cc1-c1ccc(C(=O)Nc2ccncc2)cc1` [GSK1398470], the “%Inh” value with YANK2 came to 0%; with YANK3, 10%; with YES it was 7%; in the test on YSK1, 0%; in the test on YSK4, 72%; in the test on ZAK, 59%. In addition, the “%Inh” value is given as 0% in the test on ZAP70, 95.9% in the test with p38-alpha, 96.2% with p38-beta and 0% with p38-delta.
Consider `NS(=O)(=O)c1cccc(N/C=C2\C(=O)Nc3ccc(S(=O)(=O)Cc4c(Cl)cccc4Cl)cc32)c1` [GSK398099], for which the “%Inh” value amounted to 0% in the test on YANK2; 12% in the test on YANK3; 22% in the test on YES; 0% with YSK1; 39% in the test with YSK4; 4% in the test on ZAK. Besides, the “%Inh” value with ZAP70 was 20%; with p38-alpha, 0%; with p38-beta, 0%; in the test with p38-delta, 27%.

Values taken from PMC5540273 (PLoS ONE, 2017).
